The target of assay [1] is Tyrosine-protein kinase Yes (Homo sapiens) (UniProt P07947). Briefly: qHTS for small molecule inhibitors of Yes1 kinase: Primary Screen (AID 686947).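 Further: plate controls were DMSO with enzyme for no effect and no-enzyme DMSO wells for full effect; nearly all actives have a fitted effect of over 60% in size.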 The conditions noted are these: Yes1 kinase biochemical qHTS inhibition; series mostly up to 76.9 µM. The essentials:
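ADP-Glo luminescence readout; final 4 nM Yes1, 0.1 mM ATP, 0.3 mg/mL poly(E4Y), Tris pH 7.5, MgCl2, DTT, Brij-35. 20 min compound preincubation, 60 min reaction at RT. Normalized to DMSO wells with and without enzyme.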

Assay [2] can be described thus: qHTS for small molecule inhibitors of Yes1 kinase: Counter Assay (AID 686950).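 Further: no kinase present so only ADP-Glo detection of a fixed ADP amount is tested; luminescence from ADP-Glo reporting ADP in a fixed ATP and ADP mixture; 0% = DMSO wells with ATP plus ADP and -100% = ATP-only wells without ADP.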 The conditions noted are these: series mostly up to 76.9 µM. The essentials: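 Enzyme-free ADP-Glo interference check: compounds were preincubated 20 min in buffer, then an ATP/ADP mix (0.08 mM ATP, 0.02 mM ADP final) was added for 60 min at room temperature before two-step ADP-Glo luminescence detection.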

Assay [3] concerns the target Arylsulfatase A (Homo sapiens) (UniProt P15289). The assay is described as follows: qHTS screen for enhancers of Arylsulfatase A (ASA1): LOPAC Validation Assay (AID 720538). The following applies: ASA enzyme activity, LOPAC qHTS enhancer assay; series mostly up to 57.5 µM. The essentials:
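MLD patient fibroblasts (SV40, ASA-I179S), 1536-well; adhere 6 hrs; cpd 48h, 37 degree C, 5% CO2; pNCS 0.5mM final in lysis buffer, 14h RT; stop 1N NaOH final; fluor. Ex525/Em598.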

A short description of assay [4]: qHTS for compounds that reverse cellular toxicity of Amyloid beta (A-beta) peptide in yeast: LOPAC Validation Assay (AID 720559).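 Further: plate controls were DMSO for no effect and equimolar ferric chloride plus clioquinol rescue for full effect.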 The following applies: yeast expressing A-beta; series mostly up to 46.1 µM. The essentials: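 Medium dispensed, compounds pinned, A-beta yeast suspension added; plates held at 30 C for 48 hr; absorbance measured at 600 nm to gauge growth; values scaled between DMSO and FeCl3/clioquinol (equimolar) controls.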

The nature of assay [5]: qHTS for Activators of Parkin Expression: LOPAC Validation Assay (NLuc Reporter) (AID 720572). The following applies: Parkin promoter NanoLuc reporter cells, luminescence, percent of positive control, DMSO as zero; series mostly up to 46.1 µM. The gist of the method:
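Neuronal line stably carrying a FLuc/NLuc coincidence reporter under the Parkin promoter, seeded 24 h, then dosed in 7-point series for 24 h at 37 C. NLuc luminescence read after FLuc; normalized to DMSO and positive control (100%).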

The nature of assay [6]: qHTS for Activators of Parkin Expression: LOPAC Validation Assay (FLuc Reporter) (AID 720573). The conditions noted are these: Cell line, PRKN promoter firefly luciferase reporter, vehicle wells = 0, positive control = 100%; series mostly up to 46.1 µM. The essentials:
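Cells seeded, 24 h; compounds pinned, 7-pt dose response; 24 h at 37 C/5% CO2; volume reduced; FLuc reagent 10 min RT; luminescence read. Normalization: DMSO = 0, positive control = 100%.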
A general note: Quantitative high-throughput screening tests each substance at several concentrations.

Assay [7] has as its target T1, Hexokinase-4 (Homo sapiens) + Glucokinase regulatory protein (Homo sapiens) (UniProt P35557+Q14397). Briefly: qHTS assay for inhibitors of recombinant human GCK-GKRP interaction: Diaphorase-coupled assay (AID 743205). The following applies: G6PDH/diaphorase resorufin fluorescence; series mostly up to 57.5 µM. The essentials: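 25 mM Hepes pH 7.6, 5 mM glucose, 0.4 mM ATP, 4 U/ml G6PDH; 10 nM each GST-GCK/FLAG-GKRP. Kinetic fluorescence read, 1/min × 30 min. Normalized: DMSO ± enzyme = max/min.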

Assay [8] concerns the target T1, Hexokinase-4 (Homo sapiens) + Glucokinase regulatory protein (Homo sapiens). Briefly: qHTS assay for inhibitors of recombinant human GCK-GKRP interaction: ADP-Glo assay (AID 743206).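 Further: plate controls were DMSO plus enzyme for no effect and no enzyme for full effect.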 The following applies: ADP-Glo luminescence, 60 min, 0% = vehicle-only wells with enzyme present; series mostly up to 76.9 µM. The essentials: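 GST-GCK and FLAG-GKRP (15 nM each in the dispensed mix, with 2 uM S6P) react with 0.4 mM ATP and 5 mM glucose (final) in Hepes pH 7.6 for 60 min at room temperature. ADP is measured by ADP-Glo luminescence.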

The target is the same in assay [9]. The assay is described as follows: qHTS assay for inhibitors of recombinant human GCK-GKRP interaction: HTRF assay (AID 743207).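 Further: 0% = DMSO with GCK present and -100% = DMSO wells lacking GCK.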 The following applies: recombinant GCK-GKRP HTRF binding, 60 min, with sorbitol-6-phosphate; series mostly up to 57.5 µM. The essentials:
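5 nM GST-GCK + 5 nM FLAG-GKRP + 2 uM S6P, pH 7.1 buffer (25 mM Hepes, 2 mM MgCl2, 25 mM KCl, 1 mM DTT, Tween/BSA); pin-transferred cpd; anti-FLAG XL665/anti-GST K; 60 min RT; HTRF.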

Assay [10] can be described thus: qHTS Assay for Identifying Gametocytocidal Compounds (AID 743244). Further: potency means the concentration at half of the fitted maximal effect.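 On max response: on the % scale 0 is the no-effect control and ±100 the full control effect; actives lower the fluorescent signal which means gametocytes are killed.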 The conditions noted are these: P. falciparum 3D7 stage III-V gametocytes, alamarBlue, 72 h; max response: stronger effect = lower value. The essentials: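 Using 20,000 stage III–V 3D7 gametocytes per well, compounds were incubated 72 h under 37 °C/5% CO2. Viability was then assessed by 24 h alamarBlue reduction, measured fluorometrically at 525/598 nm.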

A short description of assay [11]: qHTS assay for environmental chemicals that activate the Aryl hydrocarbon Receptor (AhR) signaling pathway (AID 651777). Further: % of control where 0% means no effect; nearly all actives have a fitted effect of over 15% in size. The conditions noted are these: 1A2-DRE human hepatoma cells, luciferase, 24 h; stronger effect = higher value. The gist of the method:
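Luminescence read-out: One-Glo added for 30 min at RT after 24 hr compound treatment (37 C, 5% CO2) of human hepatoma cells expressing a DRE/CYP1A2 promoter–luciferase reporter; increased signal indicates AhR activation.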

For assay [12], the target named is Peroxisome proliferator-activated receptor alpha (Homo sapiens) (UniProt Q07869). Briefly: qHTS assay for small molecule agonists of the peroxisome proliferator-activated receptor alpha (PPARalpha) signaling pathway (AID 651778). Further: potency means the concentration at half of the fitted maximal effect. On max response: % of control where 0% means no effect. The conditions noted are these: PathHunter PPARalpha complementation, chemiluminescence, 6 h; max response: stronger effect = higher value. The gist of the method: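 Cells plated at 2,000/well and held overnight at 37 C, 5% CO2, then compound added by pin tool for 6 hr; after PathHunter detection reagent and 60 min at room temperature, chemiluminescence from enzyme complementation was read.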
Peroxisome proliferator-activated receptor alpha (Homo sapiens), sequence (Q07869 whole entry, looked up): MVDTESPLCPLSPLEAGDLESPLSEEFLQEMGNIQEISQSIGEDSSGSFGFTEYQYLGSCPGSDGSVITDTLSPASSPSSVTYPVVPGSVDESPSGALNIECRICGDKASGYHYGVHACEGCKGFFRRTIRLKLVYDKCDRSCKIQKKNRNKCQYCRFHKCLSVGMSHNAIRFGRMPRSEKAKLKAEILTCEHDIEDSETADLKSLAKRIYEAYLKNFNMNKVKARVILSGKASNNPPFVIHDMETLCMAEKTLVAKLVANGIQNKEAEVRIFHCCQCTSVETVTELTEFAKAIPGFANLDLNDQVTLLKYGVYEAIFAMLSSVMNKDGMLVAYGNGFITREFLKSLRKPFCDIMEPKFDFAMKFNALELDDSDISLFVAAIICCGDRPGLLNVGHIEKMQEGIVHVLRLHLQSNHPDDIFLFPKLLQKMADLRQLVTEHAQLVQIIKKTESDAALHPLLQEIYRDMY

Assay [13] is described as follows: qHTS assay for small molecule disruptors of the mitochondrial membrane potential - 5 hr assay (AID 651755; calls by dose curve; further: on the % scale 0 is the no-effect control and ±100 the full control effect; nearly all actives have a fitted effect of over 40% in size). The following applies: JC-1-type ratio dye; series mostly up to 92.2 µM. The gist of the method:
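HepG2 cells, attached overnight at 37C, were exposed to compound or DMSO for 5 hr at 37C, 5% CO2. Mito-MPS dye was then added for 30 min, and fluorescence read at 490/535 nm (monomers) and 540/590 nm (aggregates).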

Assay [14] addresses Tumor necrosis factor (Homo sapiens) (UniProt P01375). Briefly: qHTS assay to identify small molecules that stimulate Tumor Necrosis Factor-alpha (TNF-alpha) secretion (AID 651757; active means well fitted curve in the direction sought with a large enough effect in the signal ratio; the % refers to the signal ratio; further: 0% is about no effect). The following applies: Human cells, HTRF 665/615 ratio; series mostly up to 92.2 µM. The essentials: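 THP-1 cells were exposed to compounds for 17 hrs at 37 C, after which secreted TNF-alpha was measured by homogeneous HTRF (TR-FRET) using cryptate- and XL665-labeled anti-TNF-alpha antibodies, read after 3 hr at room temperature.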

Assay [15] addresses Nuclear receptor ROR-gamma (Homo sapiens) (UniProt P51449). Briefly: qHTS assay for small molecule antagonists of the retinoid-related orphan receptor gamma (ROR-gamma) signaling pathway (AID 651802). Further: nearly all actives have a fitted effect of over 60% in size. Further: potency means the concentration at half of the fitted maximal effect. The conditions noted are these: ROR-gamma antagonist cell reporter assay; series mostly up to 92.2 µM. The essentials: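 CHO cells carrying TET-inducible ROR-gamma and an ROR response element–luciferase reporter were exposed to compound, then induced with doxycycline. After 16hr at 37C, luminescence was read; lower signal indicates antagonism.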

The nature of assay [16]: qHTS assay for small molecule agonists of the antioxidant response element (ARE) signaling pathway measured by Nrf2-dependant transcriptional activity (AID 720636; active means well fitted curve in the direction sought with a large enough effect in the repeat runs; an effect the other way counts as inactive or inconclusive;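 further: HepG2 cells with an ARE-driven luciferase reporter; % of control where 0% means no effect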). The conditions noted are these: ARE-luc HepG2, Nrf2 luciferase reporter, 16 h; series mostly up to 92.4 µM. The gist of the method:
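HepG2 ARE-luc reporter line, 1% dialyzed FBS; 6 hr attachment at 37 C, compound pinned in, 16 hr at 37 C/5% CO2; ONE-Glo, 30 min RT, luminescence read.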

Assay [17] in a line: qHTS assay for small molecule antagonists of the retinoid-related orphan receptor gamma (ROR-gamma) signaling pathway - cell viability counter screen (AID 720652; active means well fitted curve in the direction sought with a large enough effect in the repeat runs; an effect the other way counts as inactive or inconclusive;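 further: compound exposure lasted 16 hr before ATP read; on the % scale 0 is the no-effect control and ±100 the full control effect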). The following applies: RORgamma reporter cell line viability counter screen; series mostly up to 92.2 µM. The gist of the method:
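Counter screen in CHO cells carrying TET-inducible ROR-gamma and an ROR response element-luciferase reporter; cells plated 5 hr, compound pinned, doxycycline added, then 16 hr at 37 C. Viability read as intracellular ATP by CellTiter-Glo luminescence.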

“And” between values parts separate entries of the source, which are not always exact repeats. Equal values may be shown once. Values without a mark were called inactive. Inconclusive results are not listed. The source holds several records for some structures; these can differ, active in one and inactive in another. The source made the active and inactive calls. Unless noted, the call rests on the fitted dose curve; in most records, active means well fitted curve in the direction sought with a large enough effect; inconclusive means small, poorly fitted or top-dose-only effect, or another doubt; inactive means no such curve, though single readings can be large; an effect the other way counts as inactive or inconclusive.

Tumor necrosis factor (Homo sapiens), sequence (P01375 whole entry, looked up): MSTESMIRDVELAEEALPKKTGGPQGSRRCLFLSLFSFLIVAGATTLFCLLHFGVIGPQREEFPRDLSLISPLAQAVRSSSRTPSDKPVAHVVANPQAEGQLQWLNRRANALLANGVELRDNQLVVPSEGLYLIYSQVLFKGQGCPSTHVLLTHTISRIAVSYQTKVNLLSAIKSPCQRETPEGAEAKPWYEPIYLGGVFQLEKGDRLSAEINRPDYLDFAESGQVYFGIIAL
Nuclear receptor ROR-gamma (Homo sapiens), sequence (P51449 whole entry, looked up): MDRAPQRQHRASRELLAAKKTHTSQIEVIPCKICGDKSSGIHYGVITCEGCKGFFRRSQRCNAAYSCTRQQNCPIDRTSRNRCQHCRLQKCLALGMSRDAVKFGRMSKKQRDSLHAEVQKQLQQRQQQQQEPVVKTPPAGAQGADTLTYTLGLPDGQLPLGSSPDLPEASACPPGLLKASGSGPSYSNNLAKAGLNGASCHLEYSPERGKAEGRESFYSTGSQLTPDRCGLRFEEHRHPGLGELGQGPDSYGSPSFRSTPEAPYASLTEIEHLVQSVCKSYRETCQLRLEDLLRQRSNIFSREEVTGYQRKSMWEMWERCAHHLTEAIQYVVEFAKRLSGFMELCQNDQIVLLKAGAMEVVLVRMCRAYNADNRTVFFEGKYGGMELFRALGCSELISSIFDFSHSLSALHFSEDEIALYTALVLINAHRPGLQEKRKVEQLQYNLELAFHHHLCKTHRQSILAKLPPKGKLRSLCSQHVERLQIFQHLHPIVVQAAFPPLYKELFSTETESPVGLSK
T1 sequence (P35557 whole entry, looked up): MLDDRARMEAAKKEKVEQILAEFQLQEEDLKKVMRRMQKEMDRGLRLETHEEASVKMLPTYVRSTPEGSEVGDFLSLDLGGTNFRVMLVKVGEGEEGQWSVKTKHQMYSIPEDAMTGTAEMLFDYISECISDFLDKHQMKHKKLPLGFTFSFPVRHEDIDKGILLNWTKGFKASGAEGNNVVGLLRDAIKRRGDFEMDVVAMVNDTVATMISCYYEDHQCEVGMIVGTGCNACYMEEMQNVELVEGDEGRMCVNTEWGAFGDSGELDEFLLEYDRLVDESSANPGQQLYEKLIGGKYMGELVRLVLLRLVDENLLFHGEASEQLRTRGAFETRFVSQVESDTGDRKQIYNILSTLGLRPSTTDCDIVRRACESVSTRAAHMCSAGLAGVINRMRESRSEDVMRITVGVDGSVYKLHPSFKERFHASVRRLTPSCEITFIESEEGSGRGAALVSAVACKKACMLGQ
T1 sequence (Q14397 whole entry, looked up): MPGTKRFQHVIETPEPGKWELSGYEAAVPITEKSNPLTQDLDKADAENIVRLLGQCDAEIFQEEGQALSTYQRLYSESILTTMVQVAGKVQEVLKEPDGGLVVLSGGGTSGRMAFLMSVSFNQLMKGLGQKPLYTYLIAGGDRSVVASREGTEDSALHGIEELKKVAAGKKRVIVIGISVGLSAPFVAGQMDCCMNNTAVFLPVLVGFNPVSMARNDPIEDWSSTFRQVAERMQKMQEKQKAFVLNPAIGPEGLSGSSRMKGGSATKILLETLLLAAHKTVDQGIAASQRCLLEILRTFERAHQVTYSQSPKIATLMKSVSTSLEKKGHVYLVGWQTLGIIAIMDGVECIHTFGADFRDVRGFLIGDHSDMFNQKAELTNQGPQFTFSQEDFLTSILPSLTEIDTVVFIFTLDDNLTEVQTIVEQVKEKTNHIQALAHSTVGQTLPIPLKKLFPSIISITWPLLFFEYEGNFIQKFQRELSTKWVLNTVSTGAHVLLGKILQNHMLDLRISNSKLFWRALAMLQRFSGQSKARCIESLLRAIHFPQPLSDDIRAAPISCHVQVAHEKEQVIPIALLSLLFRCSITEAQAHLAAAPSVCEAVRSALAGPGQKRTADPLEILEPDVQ
Tyrosine-protein kinase Yes (Homo sapiens), sequence (P07947 whole entry, looked up): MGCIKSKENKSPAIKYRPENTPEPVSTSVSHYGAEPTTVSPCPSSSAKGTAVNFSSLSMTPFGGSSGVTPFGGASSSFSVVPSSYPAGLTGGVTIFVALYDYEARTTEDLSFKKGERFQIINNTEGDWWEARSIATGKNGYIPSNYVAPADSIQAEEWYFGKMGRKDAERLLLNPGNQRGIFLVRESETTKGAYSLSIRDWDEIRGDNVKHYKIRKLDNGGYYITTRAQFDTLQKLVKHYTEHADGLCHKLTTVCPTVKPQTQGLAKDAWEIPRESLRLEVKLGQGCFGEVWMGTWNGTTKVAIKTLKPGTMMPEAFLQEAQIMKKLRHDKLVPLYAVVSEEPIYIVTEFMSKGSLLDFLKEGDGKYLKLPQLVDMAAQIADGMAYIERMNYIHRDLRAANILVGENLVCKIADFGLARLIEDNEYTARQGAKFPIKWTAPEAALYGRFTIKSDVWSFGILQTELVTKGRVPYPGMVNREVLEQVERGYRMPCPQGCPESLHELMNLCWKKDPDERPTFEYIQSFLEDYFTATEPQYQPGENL
Arylsulfatase A (Homo sapiens), sequence (P15289 whole entry, looked up): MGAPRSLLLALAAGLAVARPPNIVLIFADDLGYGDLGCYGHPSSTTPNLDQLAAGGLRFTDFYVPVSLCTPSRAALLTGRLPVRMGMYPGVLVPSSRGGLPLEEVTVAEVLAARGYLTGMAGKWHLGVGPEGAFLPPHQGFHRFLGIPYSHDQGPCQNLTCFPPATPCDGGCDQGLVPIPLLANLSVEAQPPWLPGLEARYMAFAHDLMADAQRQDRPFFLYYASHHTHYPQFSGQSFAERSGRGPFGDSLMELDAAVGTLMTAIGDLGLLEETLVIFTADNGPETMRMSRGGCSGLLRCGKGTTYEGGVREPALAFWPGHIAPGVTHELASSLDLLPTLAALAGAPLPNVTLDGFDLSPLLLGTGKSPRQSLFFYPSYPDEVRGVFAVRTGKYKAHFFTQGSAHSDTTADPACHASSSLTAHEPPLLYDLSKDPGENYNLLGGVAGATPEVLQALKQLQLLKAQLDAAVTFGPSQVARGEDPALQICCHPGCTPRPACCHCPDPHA

As to `CCN(CC)CCn1c(=O)c(Cc2ccc(OC)cc2)nc2ccccc21`, the outcome in assay [1], in [2], in [3], in [4], in assay [5] and in assay [6] was inactive. The result in assay [7], in assay [8] and in assay [9] was inactive. Also, in assay [10], the max response is -7.99%.
Take `N[C@@H](Cc1ccc(O)c(O)c1)C(=O)O`: in assay [11], the activation is 2.04%. The max response in assay [12] was -1.63%; in [10], 20.2%. In addition, the outcome in assay [3], in assay [4], in assay [5], in assay [6], in [7] and in assay [8] was inactive. Besides, the outcome in [9] was inactive.
Regarding `C[C@]12C=CC(=O)C=C1CC[C@@H]1[C@@H]2C(=O)C[C@@]2(C)[C@H]1CC[C@]2(O)C(=O)CO`, the Potency entry in assay [13], in assay [15] and in [17] was “inactive” throughout. The outcome in assay [14] and in assay [16] was inactive. In assay [11], the activation is -0.111%. Besides, the max response is -2.07% in [12] and 18% in assay [10].
With `CC(=O)Oc1ccccc1C(=O)Nc1ncc([N+](=O)[O-])s1`, the max response in assay [12] is -4.4%. Further, the outcome in assay [16] was inactive.
Take `NC1(c2ccc(-c3nc4ccn5c(=O)[nH]nc5c4cc3-c3ccccc3)cc2)CCC1`: in assay [2], the result was inactive. For the same compound, in [10], the Potency was 11.8 µM (active).
As to `Cc1nnc(NS(=O)(=O)c2ccc(N)cc2)s1`, the result in assay [14] and in assay [16] was inactive. In addition, the activation in assay [11] was -0.461%. For the same compound, the max response is 6.59% in [12] and -4.6% in assay [10]. Also, the Potency result in [15] and in [17] was “inactive” throughout.
With `Cc1c(-c2ccc(O)cc2)n(Cc2ccc(OCCN3CCCCCC3)cc2)c2ccc(O)cc12`, the compound was called inactive in assay [1] and in assay [2].
For the compound `O=C(O)c1cc(=O)[nH]c(=O)[nH]1`, the result in [14] and in assay [16] was inactive. Besides, in assay [11], the activation was 0.283%. Besides, the max response in assay [12] is -0.877%; in [10], -0.993%. Further, the Potency entry in assay [15] and in assay [17] was “inactive” in each case.
As for `O=S(=O)(c1cccc2cnccc12)N1CCCNCC1`, the compound was classed as inactive in assay [1] and in [2]. In addition, in assay [10], the max response is -7.26%.
Take `OC(Cn1cncn1)(Cn1cncn1)c1ccc(F)cc1F`: the activation in [11] was -1.75%. Besides, the figures for the max response in assay [12] and in [10] were -1.95% and -0.14%, respectively. Also, in [16], the result was inactive.
Consider `NC(N)=NC(N)=NCCc1ccccc1`, for which the outcome in [14] and in assay [16] was inactive. Further, in [11], the activation is 1.08% and -0.702%. For the same compound, the Potency in [12] was 35.5 µM (active); in [15], 16.8 µM (active). Further, the max response in assay [12] is -1.6%; in assay [10] it was 18.8% and 0.965%. Besides, the Potency entry in [17] was “inactive”.

(Values after PubChem BioAssay (NCATS).)
